The campaign covered roughly 65,000 compounds. About 2,100 (3.2%) showed an effect of 50% or more. The median lay at about -52%. The entries come from a sample that favours strong results as a whole.

This assay concerns Plasmodium falciparum. The assay can be described thus: Screen against P. falciparum Asexual Blood Stage (ABS), at 5uM. The assay is classed as functional, Dd2. The conditions noted are these: tested at 5 uM.
For the molecule `Cc1noc(C)c1CN1C(=O)[C@@H]2CC[C@H]1CN(Cc1nccs1)C2`, the INHIBITION is -122%. Turning to `O=C1[C@H]2CN(CC3CC3)C[C@H]2CN1c1ccsc1`, the INHIBITION is recorded as -60.4%.

For `N#Cc1cccc(OC23CCCN(CC2)C3)c1` (stereo not given), the INHIBITION was determined as -31.3%.

Take `O=C(Cc1ccccn1)N1CCN2C[C@H](Oc3cncnc3)C[C@H]2C1`: the INHIBITION is recorded as -1.9%. To `c1cc(-c2n[nH]cc2-c2ccnc(N3CCCC3)n2)ccn1` belongs 81.1%; to `Cc1ccc(CN2CC3(CCN(C(=O)c4cccnc4)C3)C2)o1`, -143%. For `Fc1cccc(N2CCCC3(C2)CN(c2ncccn2)CCO3)c1` (stereo not given), the INHIBITION was 70.6%.

In the case of `O=C(NCCCOCC1CC1)Nc1ccc(-n2cncn2)c(F)c1`, the INHIBITION was found to be 88.3%.

As to `CCN(C)CC1CCN(S(=O)(=O)c2cc(C)c(F)cc2Cl)C1` (stereo not given), the INHIBITION is 79.3%. Under `COc1cc(C2SCC(=O)Nc3ccsc32)cc(OC)c1O` (stereo not given) stands -46.5%; under `CC(Nc1nc(-c2ccncc2)nc2c1CCNC2)c1ccccc1` (stereo not given), 71.5%. To `Cc1ccc(N2CC[C@@H]3CN(Cc4c[nH]cn4)C[C@@H]3C2)nn1` belongs -66.7%.

On to `Cc1nc(CN2CC[C@H]3[C@H]2CCN3c2ncccn2)cs1`, for which the INHIBITION stood at -38%.

`CN1CCN(C(=O)Cc2ccc(S(=O)(=O)C(F)F)cc2)CC1`: the INHIBITION is -85.3%. To `COc1ccccc1COCC(O)CN1CC(n2cccn2)C1` (stereo not given) belongs 78.9%. To `c1cncc(OC[C@@H]2CCC[C@@]23CNCCO3)c1` belongs 67%. As for `COc1ncccc1CN1CCC2[C@H]1CCN2CCN(C)C` (stereo not given in full), the INHIBITION is listed as 53.9%. To `c1ccc(Oc2cccc(OC34CCCN(CC3)C4)c2)cc1` (stereo not given) belongs 76.9%; to `CC(C)NC(=O)[C@H]1CN(Cc2ccccc2)C[C@@H]1C(=O)c1ccccc1`, -90.6%; to `Clc1cccc(N[C@H]2CCCN[C@H]2Cc2ccccc2)c1`, 92.8%.

As for `O=C(c1ccccc1)C1CCN(Cc2cc3c(cc2O)CCC3)CC1`, the INHIBITION is on record as 90.1%. To `Cc1cc(CN2C[C@@H]3COC[C@]3(CNS(C)(=O)=O)C2)no1` belongs -20.4%; to `CC(C)OCCNC1(c2ccc(F)cc2)CCOCC1`, 34.8%; to `Cc1n[nH]cc1CNC1(c2ccc(F)cc2)CCCC1`, 83.4%. For `Cc1ccc(N2CC[C@@H]3CN(Cc4cccc(C)n4)C[C@@H]3C2)nn1`, the INHIBITION is -27.5%. Under `COc1ncccc1CN1CC[C@H]2O[C@@H](c3nnc(C)o3)CC[C@H]21` stands -71.9%; under `Cc1cccc(CN2C[C@@H]3CC[C@H]2CN(Cc2[nH]cnc2C)C3)n1`, 50.9%. In the case of `c1cncc(-c2noc(CN3CCc4cncnc4C3)n2)c1`, the INHIBITION turned out to be 72.9%.

Turning to `c1cncc(O[C@H]2CC[C@H]3[C@H]2OCCN3C2CCCC2)c1`, the INHIBITION is given as -36.8%.

With `CN1CC(c2ccccc2)CC2(CCN(Cc3ncc[nH]3)CC2)C1` (stereo not given), the INHIBITION was 82.5%.

As to `COC(=O)N1C[C@@H]2CC[C@H]1CN(Cc1ccncc1)C2`, the INHIBITION is given as -81.6%. Turning to `O=C(NC[C@H]1C[C@@H]2CCN1C[C@@H]2CN1CCCCC1)c1ccco1`, the INHIBITION is on record as -92.2%.

On to `CSc1ccccc1C(=O)C1CCCN(Cc2cc(C(C)C)[nH]n2)C1` (stereo not given), for which the INHIBITION is listed as -93.2%. As for `CN(C)Cc1cncc2c1CCN(CC(=O)N(C)C)C2`, the INHIBITION is reported as -114%. To `Cc1cccc(CN2C[C@@H]3CN(Cc4ccoc4)CCO[C@@H]3C2)n1` belongs -60.3%; to `CN(C)CCN1CCC2[C@@H]1CCN2Cc1ccc2c(c1)OCO2` (stereo not given in full), 72.5%. With `Cc1[nH]c(C2(N)CCCCC2)nc(=O)c1C`, the INHIBITION is listed as -60%. Under `CCc1ccccc1OCCN(C)C(=O)CN1CCCC1` stands 75.4%.

`Cc1cnn(CC2CCCN2Cc2cn3ccsc3n2)c1` (stereo not given): the INHIBITION worked out at 81.3%. For `Cc1nc(CO[C@@H]2CN(Cc3ccccn3)[C@@H]3COC[C@@H]32)cs1`, the INHIBITION is reported as -6.87%. For `O=C1N(c2cncnc2)CCC12CCCN(Cc1cccnc1)C2` (stereo not given), the INHIBITION is recorded as -88.1%. To `C[C@@H]1C[C@H]2CN(Cc3nccs3)C[C@H]2O1` belongs -77.8%; to `c1ccc(COC[C@H]2CCC[C@@]23CNCCO3)nc1`, 44.1%. Under `COc1ccc2c(c1)c(C(=O)Nc1nnn[nH]1)cn2C` stands 10.8%; under `COc1ncccc1CN1C[C@@H]2COC[C@]2(CNS(C)(=O)=O)C1`, -44.2%. With `O=C(C1CCCCC1)N1C[C@@H]2CCNC[C@@H]21`, the INHIBITION is 9.5%. In the case of `COc1cc(N2C[C@H]3CCN(CCN4CCCC4)C[C@H]3C2)ncn1`, the INHIBITION is on record as -52.5%. For the molecule `CCC1CCCCN1CCc1ccncc1` (stereo not given), the INHIBITION is reported as -81.4%.

Take `COc1cc(C2SCC(=O)Nc3[nH]ncc32)cc(OC)c1OC` (stereo not given): the INHIBITION is -200%.

Take `Cc1ccc(CN2CC[C@@H]3[C@@H]2CCN3C(=O)Cc2cccs2)o1`: the INHIBITION worked out at -34.3%. Turning to `COCCN1C[C@@H]2OCCN(c3ccnc(N(C)C)n3)[C@@H]2C1`, the INHIBITION is given as -31.1%. Under `O=C(NCc1cccnc1)[C@H]1CN2CCC1C[C@@H]2Cn1cc(CO)nn1` (stereo not given in full) stands -46.1%; under `NC(=O)CN1CCCCC1c1ccc(-n2ccnc2)nc1` (stereo not given), -59.6%; under `Cc1ccc(CN2CC[C@]3(C[C@H](OCc4ccccn4)CO3)C2)o1`, 22.1%. Take `COc1cc(N2CC[C@@H]3[C@@H](CC2)OCCN3CC2CC2)ncn1`: the INHIBITION is -53.8%. Under `Cc1c(CN2CCCC(C(=O)c3ccccc3)C2)cc(C#N)n1C` (stereo not given) stands 44.6%.

With `CCn1c(C)nnc1CN(C)C1CCN(CCOc2ccccc2)C1` (stereo not given), the INHIBITION was found to be -23.4%. Turning to `CCOC(=O)N1CCCC2(CCCNC2)C1` (stereo not given), the INHIBITION is given as -33%.

With `CC(C)N1[C@H](Cn2cncn2)C[C@@H]2CN(c3ncccn3)CC[C@@H]21`, the INHIBITION is on record as -58.2%. On to `COCC1CC2(CCN(Cc3ccccn3)CC2)CN1C(C)C` (stereo not given), for which the INHIBITION is on record as 9.58%. As to `Cc1ccc(O[C@@H]2C[C@H]3CN(C(=O)Cc4ccccn4)CCN3C2)cc1`, the INHIBITION is recorded as -77.2%. Regarding `c1ccc(O[C@@H]2CO[C@@]3(CCCN(CC4CCOCC4)C3)C2)nc1`, the INHIBITION is recorded as 3.78%. To `CC(=O)N1C[C@H]2CNC[C@@]2(C(=O)NCCNc2ccncc2C)C1` belongs -37%. As to `CN1CCOC(CN(C(=O)CN2CCCC2=O)c2nccs2)C1` (stereo not given), the INHIBITION is -55.7%. To `O=S(=O)(NCC(c1ccsc1)N1CCCCCC1)c1cccs1` (stereo not given) belongs 85.5%; to `c1ccc(C2CN(C3CC3)CC3(CCN(Cc4cscn4)CC3)C2)cc1` (stereo not given), 80.4%; to `Fc1ccccc1CN1CCCC2(CCN(c3ncccn3)C2)C1` (stereo not given), -15.8%. Under `OC[C@@H]1[C@H]2CN(c3ccccn3)CCN2C[C@H]1c1ccccc1` stands 41.3%. Under `Cn1cc(N2C(=O)CC[C@@H]3[C@H]2CCN3Cc2ccncc2)cn1` stands -123%; under `CS(=O)(=O)NCC1CCCN(Cc2ccccc2F)C1` (stereo not given), 89.2%.

Take `Cc1cc(CN2C[C@@H]3CN(C(=O)c4ccsc4)CCO[C@@H]3C2)no1`: the INHIBITION came to -12.1%. On to `CC(C)CN1CCC(NCCNc2cccnc2)CC1`, for which the INHIBITION was 79.1%. To `Fc1ccccc1C1(CNC2CCOC3(CCOCC3)C2)CCCC1` (stereo not given) belongs 76.3%; to `Cc1cc(CC(C)NC2CCN(CC(C)C)CC2)[nH]n1` (stereo not given), -57.2%. Under `COc1ccc(OC)c(C2SCC(=O)Nc3n[nH]cc32)c1` (stereo not given) stands -130%; under `COCc1cncc2c1CCN(Cc1cccnc1)C2`, -107%. To `CCNC(=O)NC[C@H]1C[C@@H]2CCN1C[C@@H]2c1cc(-c2cccs2)nn1C` belongs -58.2%.

Turning to `Cc1nc(C2(NCc3ccc(C#N)cc3F)CCCCC2)no1`, the INHIBITION turned out to be -32.3%.

`CN(C)c1nccc(N(C)C2CCN(CC3CCOC3)CC2)n1` (stereo not given): the INHIBITION was -4.08%. To `Cc1nc(CN2CCCC2Cn2ccnc2C(C)C)nc2ccccc12` (stereo not given) belongs 77.3%; to `Fc1cccc(CN2C[C@@H]3CN(Cc4ccccn4)C[C@@H]3C2)c1`, 89.4%; to `c1ccc(CN2CCN3C[C@H](Oc4cccnc4)C[C@H]3C2)nc1`, -10.5%.

Regarding `OCCN1CCOC2(CCCN(c3ncccn3)C2)C1` (stereo not given), the INHIBITION was found to be -14.1%.

Turning to `Cc1cnc(N2CCOC3(CCCN(CC(=O)N(C)C)C3)C2)nc1` (stereo not given), the INHIBITION was -6.47%. On to `CCn1ccnc1CN1CCCN(C(=O)Cc2ccccc2C)CC1`, for which the INHIBITION is -41.3%.

On to `COc1ccc(CCC(=O)NCCN2CCC(c3cccs3)CC2)cc1`, for which the INHIBITION amounted to 75.8%. On to `CC(Nc1nc(-c2ccccc2)nc2c1CCNCC2)c1cccnc1` (stereo not given), for which the INHIBITION was 90.9%.

Turning to `CN1CCN(C(=O)Cc2csc(-c3ccsc3)n2)C(c2ccccc2)C1` (stereo not given), the INHIBITION was -7.38%. To `O=C(NCC1CC1)C1CCC2(CCNCC2)C1` (stereo not given) belongs -31.3%.

On to `CN(C)c1ncc2c(n1)C1(CCN(Cc3ccccc3)C1)COC2` (stereo not given), for which the INHIBITION is recorded as 27.6%.

In the case of `O=C1C[C@@H]2CC[C@H](CN1)N2C1CCSCC1`, the INHIBITION is -19.5%. Under `Cc1ccc(N2C[C@H]3CCN(Cc4ccncc4)C[C@H]3C2)nn1` stands -4.71%; under `Fc1ccccc1Cn1c(C2CCNCC2)cc2cccnc21`, 88.7%. `Cc1ccnc(CC(C)N(C)Cc2ccc3c(c2)OCCO3)c1` (stereo not given): the INHIBITION is -56.5%.

Regarding `Fc1cnc(N2CCO[C@H]3CN(CC4CCCC4)C[C@H]32)nc1`, the INHIBITION was 25.4%. Consider `Cn1nc(-c2cccs2)cc1[C@H]1CN2CC[C@H]1C[C@@H]2CN`, for which the INHIBITION was -26%.

With `O=C1NCC[C@]12CN(Cc1ccncc1)C[C@H]2c1ccccc1`, the INHIBITION is -70.3%. To `CC(C)CN1C(=O)C2(CCCC2)NC1c1cccnc1` (stereo not given) belongs -8.76%. With `CSCC(=O)NS(=O)(=O)c1ccc(C#N)c(C(F)(F)F)c1`, the INHIBITION was -52.2%. `Cc1cccc(CO[C@@H]2CC[C@H]3[C@H]2OCCN3Cc2ccsc2)n1`: the INHIBITION is on record as -46.8%.

Values taken from ChEMBL document CHEMBL4513216, “Probing the Open Global Health Chemical Diversity Library for Multistage-Active Starting Points for Next-Generation Antimalarials” (ACS Infect Dis, 2020).
